The list is not random: actives were taken first. Their share in the collection is about 3.5%.
GPR151 ag = activators of human GPR151; PathHunter beta-arrestin GPR151 cells, luminescence; activation, % at 11.2 µM; 1% of 650,000 active; AID 1508602; in the data active = activation above about 4.9%;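 note: 0% = median of compound wells and 100% = cells with positive control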
Target sequence (Q8TDV0 whole entry, looked up): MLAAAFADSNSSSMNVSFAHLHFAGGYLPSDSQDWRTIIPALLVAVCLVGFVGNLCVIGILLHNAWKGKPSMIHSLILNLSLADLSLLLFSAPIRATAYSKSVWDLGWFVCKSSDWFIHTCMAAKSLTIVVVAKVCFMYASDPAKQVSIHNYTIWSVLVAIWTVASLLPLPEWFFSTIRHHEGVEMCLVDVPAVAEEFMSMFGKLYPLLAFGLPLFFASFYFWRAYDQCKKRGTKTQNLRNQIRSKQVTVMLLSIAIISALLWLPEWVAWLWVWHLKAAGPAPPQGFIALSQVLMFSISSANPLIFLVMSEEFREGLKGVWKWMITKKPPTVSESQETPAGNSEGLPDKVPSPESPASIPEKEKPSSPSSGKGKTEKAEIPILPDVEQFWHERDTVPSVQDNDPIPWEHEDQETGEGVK
FBW7 act = activators of human E3 ligase FBW7; normalized activity (activation), % at 26.1 µM; 0.13% of 650,000 active; AID 1259310; AlphaScreen FBW7–phospho-cyclin E peptide binding, activator screen; in the data active = normalized activity above about 1.9%;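 note: purified mutant Fbw7 with reduced substrate affinity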
MITF primary = inhibitors of human MITF; AlphaScreen MITF homodimerization, bead proximity signal; O75030; inhibition, % at 2.6 µM; 0.91% of 650,000 active; in the data active = inhibition above about 50%;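 note: 0% = vehicle wells with protein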
TEAD-YAP block = TEAD-YAP interaction inhibition; HEK-TIYL cells, TEAD-Gal4/YAP UAS-luciferase luminescence; inhibition, % at 9.12 µM; 1.4% of 640,000 active; AID 1259422; in the data active = inhibition above about 32%;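 note: 0% = median of test compound wells and 100% = reference inhibitor wells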
MITF confirm = human MITF inhibition, confirmation. shares compounds with MITF primary. inhibition, % at 2.6 µM. 16% of 4,700 active. AID 1259372. AlphaScreen MITF homodimerization, biotin/His-MITF beads;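 active = inhibition above a cutoff derived from the DMSO control wells, cut at about 28% in these data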;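 note: 0% = MITF dimer wells with DMSO only; inhibitors lower the bead chemiluminescence by keeping MITF from dimerizing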
AlphaScreen DR = counter-screen: compounds optically interfering with AlphaScreen; AID 1259373; IC50, µM; shares compounds with MITF primary; AlphaScreen optical interference counterscreen, cell-free; 6% of 480 active; call rule not given here
AlphaScreen intf2 = optically interferes with AlphaScreen signal; shares compounds with MITF primary; LysRS AlphaScreen counterscreen, signal interference, triplicate; inhibition, % at 2.6 µM; 7.6% of 4,700 active; AID 1259376;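 active = inhibition above a cutoff derived from the DMSO control wells, cut at about 30% in these data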
Starred values were filed as active, the others as inactive; . = no result given.

SMILES	GPR151 ag	FBW7 act	MITF primary	TEAD-YAP block	MITF confirm	AlphaScreen intf2	others
COc1cccc(CN2CCN(Cc3cccc(C)c3)CC2)c1	0	0	74*	-5	3	1
Fc1cccc(CCNCc2ccccn2)c1	0	-1	62*	-8	-5	6
CN1CCN(Cc2c(O)ccc3ccccc23)CC1	1	0	-12	-3	.	.
CCNC(=O)[C@H]1O[C@@H](n2cnc3c(N)ncnc32)[C@@H](O)C1O (some centres not stated)	0	0	0	.	.	.
O=C1CCCN1C(=O)c1ccc([N+](=O)[O-])cc1	3	0	-4	4	.	.
COc1ccc(N2CCN(Cc3ccccc3[N+](=O)[O-])CC2)cc1	-1	0	57*	-11	.	.
CC(=O)c1ccc(-c2ccc(C=C3C(=O)NC(=S)NC3=O)o2)cc1	0	0	28	-12	.	.
COc1cc(CN2CCNCC2)cc2c1OCO2	1	0	0	-4	.	.
CC(C)N1CCN(Cc2ccco2)CC1	1	0	62*	-2	7	-3
COc1ccccc1CN1CCN(Cc2cccc(Cl)c2)CC1	1	0	69*	-8	14	-7
C1COCCOCCOCCOCCO1.C1COCCOCCOCCOCCO1.[Cl-].[Cs+].[O]=[Cr](=[O])=[O]	2	0	57*	-3	19	7
CCOc1ccccc1C1SCC(=O)Nc2c1c(C)nn2C1CCOC(C)(C)C1 (configuration not stated)	-2	0	-5	-4	.	.
CCC(C)N1CCN(Cc2ccccc2Br)CC1 (configuration not stated)	-1	0	83*	9	10	9
COc1ccc(Sc2ccc(C=C3C(=O)NC(=O)NC3=O)o2)cc1	0	0	9	9	.	.
Cc1ccc(CN(CC(=O)NC2CCCCC2)C(=O)c2cnn(C(C)C)c2)cc1	0	0	-7	-9	.	.
O=[N+]([O-])c1ccc(CN2CCN(Cc3ccccc3)CC2)cc1	-1	0	57*	-3	3	11
COC(=O)C1=C(C)OC(N)=C(C#N)C12C(=O)N(CC(N)=O)c1ccccc12 (configuration not stated)	0	0	5	8	.	.
CCOC(=O)C1C2NC(=S)N(c3ccc(CC)cc3)C1(C)Oc1c(OCC)cccc12 (configuration not stated)	-1	0	54*	5	42*	27	AlphaScreen DR=>5.5
CC1(C)CC2CC(C)(CN2CCC#N)C1 (configuration not stated)	0	0	53*	2	-12	-9
O=C1NC(=O)C(CCc2ccccn2)(CCc2ccccn2)C(=O)N1CCC1=CCCCC1	-1	1	24	-1	.	.
COc1ccc(OC)c(CN2CCN(Cc3ccccc3)CC2)c1	0	0	6	-5	.	.
Cc1cccc(CC(=O)N2CCN(Cc3nc4ccccc4[nH]3)CC2)c1	1	-1	55*	7	9	19
Cc1ccc(CN2CCN(Cc3ccc(Cl)cc3)CC2)cc1	-1	0	83*	-7	-6	-5
CC(=O)c1ccc(N2CCN(Cc3cccc(C)c3)CC2)cc1	0	0	20	-9	.	.
COC(=O)C1=C(C)OC(N)=C(C(=O)OC)C12C(=O)Nc1ccccc12 (configuration not stated)	0	0	9	1	.	.
SMILES	GPR151 ag	FBW7 act	MITF primary	TEAD-YAP block	MITF confirm	AlphaScreen intf2	others
CCOC(=O)CC1NC2CCCCC2NC1=O (configuration not stated)	2	0	11	-4	.	.
CCN1CCN(Cc2ccc(NC(=O)CCc3nc(C4=CCN(C)CC4)no3)cc2)CC1	0	3.9*	59*	5	63*	42*
Fc1cccc(CN2CCN(Cc3ccccc3F)CC2)c1	0	0	70*	-1	7	-6
O=C(c1ccccc1Cl)c1cc(Br)ccc1NC(=O)c1ccccc1[N+](=O)[O-]	0	0	12	-5	.	.
COc1cccc(CN2CCN(Cc3ccc(F)cc3)CC2)c1	-1	0	72*	-18	10	14
COc1ccc(CN2CCC[C@H]2c2nc3ccc(-c4ccncc4)cc3[nH]2)cc1 (tested in a mixture with another compound)	0	-1	-4	-5	.	.
CCC(C)N1CCN(Cc2ccc(Br)cc2)CC1 (configuration not stated)	0	0	71*	-8	6	11
CCS(=O)(=O)Nc1cccc(N2CCC(NC(C)Cc3ccccn3)CC2)c1 (configuration not stated)	0	0	3	-4	.	.
O=C1NC(=S)N(c2ccccc2F)C(=O)/C1=C\c1ccco1	0	0	72*	-8	.	.
Cc1ccccc1CN1CCN(c2ccc(Cl)cc2)CC1	0	0	-5	-2	.	.
C[C@H]1OC[C@@H](C[N+](C)(C)C)O1	-1	0	3	2	.	.
COc1ccc(CN2CCN(Cc3ccccc3OC)CC2)cc1	0	0	77*	-8	31*	17	AlphaScreen DR=>7.3
CCN1CCN(Cc2cc(F)ccc2F)CC1	-1	0	62*	6	-5	-2
COc1ccc(CCNCc2ccc(OC)c(OC)c2)cc1	-1	0	51*	6	-1	-6
O=C(Cc1ccccc1)N1CCN(Cc2ccccc2Cl)CC1	1	0	57*	13	-6	0
CN1CCN(Cc2ccc([N+](=O)[O-])s2)CC1	3	0	56*	-2	6	12
Cc1cc(C)[n+](-c2ccccc2)c2[nH]c(=O)[nH]c(=O)c12	2	1	8	-5	.	.
CCC(C)N1CCN(Cc2ccccc2[N+](=O)[O-])CC1 (configuration not stated)	1	0	74*	7	13	-14
COc1ccc(CN2CCN(C(C)C)CC2)c(OC)c1	0	0	71*	2	7	16
CCCCc1nc2ccccc2c(=O)n1-c1ccccc1O	-1	0	12	11	.	.
CN1CCN(Cc2ccccc2F)CC1	0	0	52*	9	1	1
O=C1NC(=O)C(=Cc2ccc(OCc3cccc(C(=O)O)c3)cc2)C(=O)N1	-8	0	-3	71*	.	.
Fc1cccc(CN2CCN(Cc3ccccc3Cl)CC2)c1	-1	0	78*	-9	-8	-4
COc1ccccc1OCC#CCN1CCCC(C)C1 (configuration not stated)	-2	0	58*	7	4	10
COc1cc(C)c(CN2CCN(CCO)CC2)cc1C	1	0	51*	2	2	5
CCC(C)N1CCN(Cc2cccc(Cl)c2)CC1 (configuration not stated)	1	0	27	3	.	.
Cc1ccc(C2(O)CC3CCC(C2)N3Cc2ccnc(N3CCCC3)n2)cc1 (configuration not stated)	-1	0	-6	-6	.	.
CC(Cc1cccs1)NC1CCN(c2ccc(NC(=O)c3cnccn3)cc2)CC1 (configuration not stated)	0	0	-4	-11	.	.
